# In PubChem BioAssay:
# Values without a mark were called inactive. No stated cut-off is given here; in the data, active means inhibition above about 30%; inactive means the rest.
# Assay: growth suppression of yeast trafficking mutant, preliminary HTS, modulators of trafficking downstream of Golgi apparatus project, 1536-format plate, OD 615 nm (AID 637)
# Settings: yeast transport mutant growth, absorbance 615 nm, 18 h; active compounds read high
row,SMILES,inhibition [%]
1,CCOC(=O)N1CCC(NC(=O)CCc2c(C)nc3c(c(C)nn3C(C)(C)C)c2C)CC1,-3.02
2,Cc1cc2nc(C3CCN(CC4COc5ccccc5O4)CC3)[nH]c2cc1C (stereo not given),2.83
3,CNC(=O)Nc1cccc(C(F)(F)F)c1,0
4,COc1ccccc1C1CC(c2ccc(C)cc2)Nc2ncnn21 (stereo not given),-3.17
5,CCCn1c2ccccc2c2nnc(SCC(=O)OCC)nc21,3.64
6,Cc1nnc2ccc(N3CCN(c4cccc(C(F)(F)F)c4)CC3)nn12,-1.15
7,O=C(Cn1ccc2ccccc2c1=O)NCCC(=O)NC1CCN(Cc2ccccc2)CC1,-4.91
8,Cc1nc(SCC(=O)Nc2ccccc2C(F)(F)F)c2c(=O)n(C)c(=O)n(C)c2n1,3.61
9,CCOC(=O)N1CCC(NC(=O)CSCc2nc(-c3cccc(OC)c3)oc2C)CC1,3.06
10,COc1cc(C(=O)N2CCC(c3nc(-c4cccnc4)no3)CC2)cc(OC)c1OC,6
11,O=C(Nc1ccc2c(c1)OCCO2)c1ccco1,-5.08
12,CCOC(=O)c1cnc(-n2nc(C)cc2C)nc1Nc1cccc(C(C)=O)c1,-4.35
13,O=c1[nH]cnc2c1nc(SCc1ccccc1)n2C1OC(CO)C(O)C1O (stereo not given),4.6
14,COc1ccc(CCn2c(-c3ccco3)nc3nc4ccccc4nc32)cc1,1.31
15,O=S(=O)(c1ccc(-c2csc(-c3cccnc3)n2)cc1)N1CCCCC1,-1.75
16,CCCOc1nc(N)c(C#N)c(-c2ccccc2F)c1C#N,-9.52
17,COc1cc(OC)c(OC)cc1CN(C)CCc1ccccn1,7
18,CCOC(=O)c1c(-c2cccs2)csc1NC(=O)CCCC(=O)O,-3.27
19,Cc1cccc(-c2c3c(=O)n(C)c(=O)n(C)c3cn2-c2ccc(O)cc2)c1,-2.38
20,CCN(C(=O)CCc1nc(-c2ccccc2F)no1)c1cc(OC)ccc1OC,0.33

row,SMILES,inhibition [%]
1,CCc1nc(SCC(=O)Nc2nccs2)c2oc3ccccc3c2n1,-7
2,Cc1c(C#N)sc2nc(-c3ccccc3)nc(N3CCCC3)c12,-8
3,Cc1cccc(N=C2NC(=O)CS2)c1C,-0.81
4,COCCNC(=O)c1ccc2c(c1)nc(C)n2-c1cccc(F)c1,4.35
5,CCOC(=O)c1[nH]c2ccc(C)cc2c1N=C(C)N(C)C,-5.32
6,COc1ccc2nc(N3CCC(C)CC3)c(C#N)cc2c1,2.62
7,Cc1ccccc1NS(=O)(=O)c1cc(S(C)(=O)=O)ccc1Cl,-4.29
8,Cc1cc(C)c2c(N)c(C(=O)N3CCN(c4ncccn4)CC3)sc2n1,0.49
9,Cc1cc(C)n2nc3nc(N4CCCCC4)nc(-c4ccco4)c3c2n1,-5.16
10,O=C(O)c1cc(=O)cc(C(=O)O)[nH]1,22.9
11,COc1ccc(NC(C)=O)cc1NC(=O)CN1CCN(c2ccccn2)CC1,-7.9
12,CCOC(=O)c1cccc(NC(=O)CS(=O)(=O)Cc2nc(-c3cccc(OC)c3)oc2C)c1,-6.61
13,O=C(CCc1nc2ccccc2s1)OCC(=O)N1CCN(C(=O)c2ccco2)CC1,-0.48
14,Cc1ccccc1CS(=O)(=O)Cc1ccc(C(=O)NCCCN2CCOCC2)o1,-6.13
15,CCOC(=O)c1cccc(NC(=O)Cn2cnc3c2c(=O)n(C)c(=O)n3C)c1,-9.33
16,O=C(Nc1ccon1)c1csc2c1CCCC2,2
17,CC(C)(C)n1ncc2c(=O)n(CC(=O)NCCc3ccccc3)cnc21,-6.13
18,Cc1cccc2sc(NC(=O)CN(C)S(=O)(=O)c3cccs3)nc12,-6.33
19,CCOC(=O)c1cccc(NC(=O)CSc2nnc(C3CCCCC3)n2C)c1,-0.95
20,CCCc1nnc2n1N=C(c1ccc(OC)c(OC)c1)CS2,2.62
